According to the supplement of paper PMC11624193, “Coupling cellular drug-target engagement to downstream pharmacology with CeTEAM” (Nature Communications, 2024):
Structures can show the parent of a compound that is named as a salt. Unmarked numbers belong to inactive results.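 Rule for the calls: active = log2 fold change beyond 2 SD from the library mean after excluding viability outliers; inactive = within 2 SD.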

Each compound was assayed against PARP1 L713F-nLuc biosensor (HCT116) (UniProt P09874) (assay: PARP1 L713F-nLuc/akaLuc ratio relative to DMSO control (biosensor stabilization) (fold change); higher = more PARP1 biosensor stabilization (target engagement / stabilizer), active = hit call of the paper). Conditions: stock concentration (mM; final µM = stock mM x 1): 10; 24 h.
Sequence of PARP1 L713F-nLuc biosensor (HCT116) (P09874 whole entry L713F, looked up): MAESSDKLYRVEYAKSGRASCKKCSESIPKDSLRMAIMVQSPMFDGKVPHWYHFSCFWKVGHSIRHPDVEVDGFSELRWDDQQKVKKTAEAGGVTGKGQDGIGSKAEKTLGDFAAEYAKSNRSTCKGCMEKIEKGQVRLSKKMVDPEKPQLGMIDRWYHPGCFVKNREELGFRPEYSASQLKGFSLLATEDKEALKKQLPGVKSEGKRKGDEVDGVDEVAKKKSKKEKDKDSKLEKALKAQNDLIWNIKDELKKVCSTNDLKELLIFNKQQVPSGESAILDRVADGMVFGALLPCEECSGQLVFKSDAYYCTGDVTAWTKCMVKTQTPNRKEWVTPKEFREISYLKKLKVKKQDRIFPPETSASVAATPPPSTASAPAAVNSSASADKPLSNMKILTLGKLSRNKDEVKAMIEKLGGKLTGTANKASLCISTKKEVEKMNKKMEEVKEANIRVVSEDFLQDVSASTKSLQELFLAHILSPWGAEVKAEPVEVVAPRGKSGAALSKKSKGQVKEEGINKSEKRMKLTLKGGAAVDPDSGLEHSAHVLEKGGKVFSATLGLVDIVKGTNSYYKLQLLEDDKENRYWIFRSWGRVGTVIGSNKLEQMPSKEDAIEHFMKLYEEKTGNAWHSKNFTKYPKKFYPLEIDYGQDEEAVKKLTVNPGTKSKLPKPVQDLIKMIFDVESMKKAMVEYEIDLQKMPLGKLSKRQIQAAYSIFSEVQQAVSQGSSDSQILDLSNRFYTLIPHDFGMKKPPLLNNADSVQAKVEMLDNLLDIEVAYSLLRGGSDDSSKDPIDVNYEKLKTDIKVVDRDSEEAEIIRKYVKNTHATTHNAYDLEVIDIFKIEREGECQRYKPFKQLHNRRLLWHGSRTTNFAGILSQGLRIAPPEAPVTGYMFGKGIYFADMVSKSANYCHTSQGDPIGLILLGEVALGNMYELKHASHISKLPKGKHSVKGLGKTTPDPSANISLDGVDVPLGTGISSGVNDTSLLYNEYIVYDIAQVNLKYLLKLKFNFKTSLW

Compound	PARP1 L713F-nLuc/akaLuc ratio
Cc1nc(=O)c2cc(CN(C)c3ccc(C(=O)N[C@@H](CCC(=O)O)C(=O)O)s3)ccc2[nH]1 [Raltitrexed]	1.07
CS(=O)(=O)c1ccc(-c2cnc(NCc3ccco3)n3cnnc23)cc1	0.722
N#CCC1(n2cc(-c3ncnc4[nH]ccc34)cn2)CN(C2CCN(C(=O)c3ccnc(C(F)(F)F)c3F)CC2)C1 [Itacitinib]	0.6
NC[C@@](O)(c1ccc(Cl)cc1)c1ccc(-c2cn[nH]c2)cc1	0.809
COc1cc2ncnc(Nc3ccc(O)c(Br)c3)c2cc1OC	0.973
Cn1cc(Nc2nccc(N3C[C@H]4CC[C@@H](C3)N4C(=O)[C@@H]3CC3(F)F)n2)cn1 [Brepocitinib (P-Tosylate)]	0.619
NCCNc1ccc(NCCN)c2c1C(=O)c1ccncc1C2=O [Pixantrone Maleate]	1.15
CC(=O)N(O)CCCCCNC(=O)CCC(=O)N(O)CCCCCNC(=O)CCC(=O)N(O)CCCCCN [Deferoxamine mesylate]	0.984
O=C(Nc1ccc(C(F)(F)F)cc1)Nc1ccc(S(=O)(=O)N2CCC[C@H]2C(=O)Nc2ccccc2)cc1	0.728
CC(C)(O)[C@H]1CC[C@H](Nc2ccc3ncc(-c4cccc(C(F)(F)F)c4)n3n2)CC1	0.732
O=c1oc2cc(O)ccc2c2ccccc12 [Urolithin B]	0.914
N=C(N)c1ccc(-c2ccc(-c3ccc(C(=N)N)cc3)o2)cc1 [Furamidine (dihydrochloride)]	0.717
